In assay [1] the target is Oxysterols receptor LXR-alpha (Homo sapiens) (UniProt Q13133). Briefly: ATG_LXRa_TRANS: Attagene TRANS-FACTORIAL HepG2 Assay for human Liver X Receptor alpha (LXRa) (AID 2282980; active = hit-call score of the fitted dose curve at least 0.9, where 1 is the maximum). The following applies: HepG2 Attagene TRANS reporter, LXRa transactivation. In a few lines: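 HepG2 cells transiently transfected with GAL4-UAS reporter units for chimeric NR-Gal4 proteins, exposed to chemicals for 24 h. Reporter mRNA quantified by RT-PCR and capillary electrophoresis; gain of signal fitted relative to DMSO.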
Sequence of Oxysterols receptor LXR-alpha (Homo sapiens) (Q13133 whole entry, looked up, the tested form may be a part): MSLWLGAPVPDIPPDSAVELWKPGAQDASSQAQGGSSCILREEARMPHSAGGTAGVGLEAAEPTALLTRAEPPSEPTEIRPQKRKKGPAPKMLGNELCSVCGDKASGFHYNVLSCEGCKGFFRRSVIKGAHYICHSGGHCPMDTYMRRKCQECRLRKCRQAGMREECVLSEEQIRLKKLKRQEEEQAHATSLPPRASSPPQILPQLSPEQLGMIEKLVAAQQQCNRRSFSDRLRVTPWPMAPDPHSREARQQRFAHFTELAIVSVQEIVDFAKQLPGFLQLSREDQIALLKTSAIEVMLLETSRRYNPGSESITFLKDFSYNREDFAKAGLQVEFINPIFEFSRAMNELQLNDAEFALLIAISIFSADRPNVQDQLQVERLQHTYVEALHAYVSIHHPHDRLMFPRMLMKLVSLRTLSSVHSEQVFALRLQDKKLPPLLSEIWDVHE

The target of assay [2] is Oxysterols receptor LXR-beta (Homo sapiens) (UniProt P55055). Briefly: ATG_LXRb_TRANS: Attagene TRANS-FACTORIAL HepG2 Assay for human Liver X Receptor beta (LXRb) (AID 2282981; active = hit-call score of the fitted dose curve at least 0.9, where 1 is the maximum). The following applies: HepG2 Attagene TRANS GAL4-LXRb reporter, mRNA. In a few lines: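 Readout: fluorescent reporter mRNA fragments resolved by capillary electrophoresis after RT-PCR. System: transiently transfected human HepG2, exogenous LXRb-Gal4 chimera driving GAL4-UAS reporter, 24 h dosing. Activity fitted upward against DMSO baseline.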
Sequence of Oxysterols receptor LXR-beta (Homo sapiens) (P55055 whole entry, looked up, the tested form may be a part): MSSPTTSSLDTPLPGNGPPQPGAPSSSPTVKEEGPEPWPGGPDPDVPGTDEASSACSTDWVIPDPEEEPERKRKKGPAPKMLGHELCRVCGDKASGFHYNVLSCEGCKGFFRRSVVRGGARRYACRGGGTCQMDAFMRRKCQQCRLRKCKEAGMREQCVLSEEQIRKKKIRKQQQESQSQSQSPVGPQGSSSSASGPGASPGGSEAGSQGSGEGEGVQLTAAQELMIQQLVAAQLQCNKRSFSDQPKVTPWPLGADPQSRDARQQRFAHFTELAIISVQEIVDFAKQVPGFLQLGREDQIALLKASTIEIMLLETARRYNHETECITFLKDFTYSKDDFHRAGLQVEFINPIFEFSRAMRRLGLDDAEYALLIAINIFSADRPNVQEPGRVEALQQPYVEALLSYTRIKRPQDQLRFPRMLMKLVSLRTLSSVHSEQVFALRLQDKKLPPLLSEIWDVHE

Assay [3] deals with Hepatocyte nuclear factor 4-alpha (Homo sapiens) (UniProt P41235). In words: ATG_HNF4a_TRANS: Attagene TRANS-FACTORIAL HepG2 Assay for human Hepatocyte Nuclear Factor 4 alpha (HNF4a) (AID 2282982; active = hit-call score of the fitted dose curve at least 0.9, where 1 is the maximum). The following applies: HepG2 HNF4a transactivation reporter, mRNA readout. The method, boiled down: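 Transient MRTU transfection of HepG2, 24 h dosing. Readout: reporter mRNA via RT-PCR + capillary electrophoresis, fluorescence; activity fit upward relative to DMSO control.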
Sequence of Hepatocyte nuclear factor 4-alpha (Homo sapiens) (P41235 whole entry, looked up): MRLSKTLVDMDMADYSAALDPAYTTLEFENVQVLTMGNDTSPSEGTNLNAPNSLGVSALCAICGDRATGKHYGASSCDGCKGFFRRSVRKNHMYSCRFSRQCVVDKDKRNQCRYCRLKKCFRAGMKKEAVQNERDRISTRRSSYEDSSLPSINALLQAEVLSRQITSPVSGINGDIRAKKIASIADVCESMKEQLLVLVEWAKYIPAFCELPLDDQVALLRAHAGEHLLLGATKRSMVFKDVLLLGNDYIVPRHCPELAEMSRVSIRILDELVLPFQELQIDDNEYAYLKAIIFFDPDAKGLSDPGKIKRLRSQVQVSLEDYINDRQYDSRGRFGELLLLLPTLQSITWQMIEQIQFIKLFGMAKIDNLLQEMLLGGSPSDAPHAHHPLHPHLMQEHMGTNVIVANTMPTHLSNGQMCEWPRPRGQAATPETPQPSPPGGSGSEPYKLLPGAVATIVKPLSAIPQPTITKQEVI

A short description of assay [4]: ATG_M_06_TRANS: Attagene TRANS-FACTORIAL HepG2 Assay for M06 Transcription Factor (Internal Marker) (AID 2282983; active = hit-call score of the fitted dose curve at least 0.9, where 1 is the maximum;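 also: reporter transcript level by RT-PCR then capillary electrophoresis fluorescence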). The following applies: HepG2 Attagene TRANS M06 internal marker reporter. In a few lines:
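mRNA levels of a reporter transcript, quantified as FAM fluorescence on capillary electrophoresis, served as readout. HepG2 cells expressing exogenous GAL4-chimera reporter constructs were exposed for 24 h. Gain of signal over DMSO was evaluated.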

Assay [5] has as its target Transcriptional activator Myb (Homo sapiens) (UniProt P10242). Briefly: ATG_Myb_CIS: Attagene CIS-FACTORIAL HepG2 Assay for human Myeloblastosis (Myb) Proto-Oncogene Transcription Factor (AID 2282986). The following applies: HepG2 Attagene CIS-FACTORIAL Myb reporter transcription; actives raise or lower the signal. The method, boiled down: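 In this HepG2 transient-transfection format, cis-regulated reporter mRNA is quantified 24 h post-dosing by RT-PCR with capillary electrophoresis, fitted bidirectionally to DMSO baseline.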

The nature of assay [6]: ATG_NFI_CIS: Attagene CIS-FACTORIAL HepG2 Assay for human Nuclear Factor I (NFI) (AID 2282989). The following applies: HepG2 cis-regulatory reporter, NFI response element transcription; actives raise or lower the signal. In a few lines: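 Transient MRTU transfection of HepG2 → 24 h chemical dosing → total RNA, oligo(dT) RT → PCR, 6-FAM primer extension, HpaI cut → capillary electrophoresis. Endpoint fitted bidirectionally relative to DMSO.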

Assay [7] deals with Myc proto-oncogene protein (Homo sapiens) (UniProt P01106). In words: ATG_Myc_CIS: Attagene CIS-FACTORIAL HepG2 Assay for human Myelocytomatosis (Myc) Proto-Oncogene Transcription Factor (AID 2282990). The following applies: HepG2, Attagene cis-reporter transcription factor activity; actives raise or lower the signal. In a few lines:
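Transiently transfected HepG2 cells bearing cis-promoter reporter units for endogenous transcription factors; 24 h exposure. Reporter mRNA measured by RT-PCR, 6-FAM primer extension, HpaI cut and capillary electrophoresis; bidirectional fit relative to DMSO.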

Assay [8] can be described thus: ATG_Oct_MLP_CIS: Attagene CIS-FACTORIAL HepG2 Assay for human Octamer-Binding Transcription Factor (Oct) (AID 2282993). The following applies: HepG2 Attagene cis-factorial Oct reporter, mRNA; actives raise or lower the signal. The method, boiled down:
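Transient MRTU transfection of HepG2 → 24 h compound treatment → RNA isolation, reverse transcription, PCR → 6-FAM primer extension, HpaI digest → capillary electrophoresis. Activity fitted both directions against DMSO.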

The target of assay [9] is Cellular tumor antigen p53 (Homo sapiens) (UniProt P04637). Briefly: ATG_p53_CIS: Attagene CIS-FACTORIAL HepG2 Assay for human p53 Transcription Factor (AID 2282994). The following applies: HepG2 p53 cis-element reporter, Attagene mRNA; actives raise or lower the signal. The method, boiled down: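 Transiently transfected HepG2 (multiple cis reporter transcription units); exposure 24 h; reporter RNA via RT-PCR, 6-FAM extension, 2 h HpaI digest at 37 C, CE detection; DMSO baseline.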
Sequence of Cellular tumor antigen p53 (Homo sapiens) (P04637 whole entry, looked up): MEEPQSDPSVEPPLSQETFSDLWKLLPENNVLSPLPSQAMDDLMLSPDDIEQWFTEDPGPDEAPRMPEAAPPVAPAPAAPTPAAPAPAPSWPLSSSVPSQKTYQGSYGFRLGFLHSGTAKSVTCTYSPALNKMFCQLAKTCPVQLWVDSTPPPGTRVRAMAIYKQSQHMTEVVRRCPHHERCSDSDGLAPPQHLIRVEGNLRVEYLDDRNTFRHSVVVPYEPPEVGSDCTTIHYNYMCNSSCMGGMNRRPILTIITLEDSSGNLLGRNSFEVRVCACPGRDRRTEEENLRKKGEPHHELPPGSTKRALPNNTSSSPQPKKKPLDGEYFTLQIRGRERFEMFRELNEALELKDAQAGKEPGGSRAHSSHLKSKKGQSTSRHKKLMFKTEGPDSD

Assay [10] can be described thus: BSK_3C_TissueFactor: BioMAP Diversity Plus: 3C Assay for Tissue Factor Biomarker Activity (AID 2282997). The following applies: BioMAP 3C HUVEC, tissue factor biomarker readout; actives raise or lower the signal. The method, boiled down: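 Tissue Factor measured by ELISA, 24 h after treatment of primary HUVEC in the BioMAP 3C setting.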
Assay [11] is described as follows: BSK_3C_uPAR: BioMAP Diversity Plus: 3C Assay for Urokinase-type plasminogen activator receptor (uPAR) Biomarker Activity (AID 2282998). The following applies: BioMAP 3C HUVEC, uPAR biomarker ELISA; actives raise or lower the signal. In a few lines:
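ELISA readout of uPAR on human vascular endothelium (umbilical vein primary cells), taken 24 h after chemical dosing. Increases and decreases are both fitted relative to DMSO vehicle.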
On the technique in general: An ELISA detects its analyte on a solid surface through an enzyme-linked reagent.

Assay [12] is described as follows: BSK_3C_VCAM1: BioMAP Diversity Plus: 3C Assay for Vascular cell adhesion molecule 1 (VCAM1) Biomarker Activity (AID 2282999). The following applies: BioMAP 3C HUVEC, VCAM1 ELISA, cytokine-stimulated; actives raise or lower the signal. The method, boiled down:
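HUVEC primary cells, 24 h compound exposure; VCAM-1 by ELISA; gain/loss of signal fitted bidirectionally vs DMSO baseline.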

Assay [13] is described as follows: BSK_4H_Eotaxin3: BioMAP Diversity Plus: 4H Assay for Eotaxin 3 Biomarker Activity (AID 2283000).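 Also: CCL26 protein level quantified by ELISA in parallel with SRB cytotoxicity check.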 The following applies: primary human endothelial cells (HUVEC); actives raise or lower the signal. The method, boiled down: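 Eotaxin-3 (CCL26) levels were measured by ELISA in HUVEC primary cultures 24 h post-dosing. Gain or loss of signal was fitted in both directions, with DMSO serving as baseline and negative control.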

In assay [14] the target is Bile acid receptor (Homo sapiens) (UniProt Q96RI1). In words: ATG_FXR_TRANS: Attagene TRANS-FACTORIAL HepG2 Assay for Farnesoid X Receptor (FXR) (AID 2282979; active = hit-call score of the fitted dose curve at least 0.9, where 1 is the maximum;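 also: hits raise reporter mRNA above DMSO so AC50 marks FXR activation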). The following applies: HepG2 Attagene TRANS FXR-GAL4 reporter transcription. In a few lines:
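HepG2 cells were transiently transfected with GAL4-UAS reporters driven by chimeric NR-Gal4 proteins and dosed for 24 h. Reporter mRNA was quantified by RT-PCR, fluorescent labelling, HpaI digestion and capillary electrophoresis, with gain of signal scored versus DMSO.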

In assay [15] the target is Nuclear respiratory factor 1 (Homo sapiens) (UniProt Q16656). In words: ATG_NRF1_CIS: Attagene CIS-FACTORIAL HepG2 Assay for human Nuclear Respiratory Factor 1 (NRF1) Orphan Gene (AID 2282987). The following applies: HepG2 NRF1 cis-element reporter, Attagene multiplex; actives raise or lower the signal. The method, boiled down:
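Using DMSO as baseline, gain- or loss-of-signal was fitted for reporter mRNA levels in HepG2 cells transiently transfected with cis-regulated reporter units. Samples were taken 24 h after dosing and read by RT-PCR with capillary electrophoresis.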

Assay [16] can be described thus: ATG_NF_kB_CIS: Attagene CIS-FACTORIAL HepG2 Assay for human Nuclear Factor Kappa B (NF-kB) (AID 2282991). The following applies: HepG2 Attagene cis-factorial NF-kB reporter mRNA; actives raise or lower the signal. In a few lines:
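Endpoint from a 52-component multiplexed HepG2 reporter panel: cis-regulated transcription units transiently transfected, 24 h dosing, reporter mRNA quantified by RT-PCR and capillary electrophoresis, scored as increase or decrease against DMSO.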

Assay [17] can be described thus: ATG_NRF2_ARE_CIS: Attagene CIS-FACTORIAL HepG2 Assay for human Nuclear Factor Erythroid 2 Related Factor 2 (NFR2) response to Antioxidant Response Elements (ARE) (AID 2282992).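 As to AC50: reporter mRNA level measured by RT-PCR and capillary electrophoresis fluorescence.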 The following applies: HepG2 Attagene ARE/NRF2 reporter, transcription factor activity; actives raise or lower the signal. The method, boiled down: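 Fluorescence intensity of reporter-specific cDNA fragments, separated by capillary electrophoresis, reflects mRNA induction in transfected HepG2 cells at 24 h. Activity is fitted bidirectionally, DMSO serving as baseline.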

The target of assay [18] is Nuclear receptor subfamily 4 group A member 2 (Homo sapiens) (UniProt P43354). Briefly: ATG_NURR1_TRANS: Attagene TRANS-FACTORIAL HepG2 Assay for human Nuclear Receptor Related Protein 1 (NURR1) (AID 2282985; active = hit-call score of the fitted dose curve at least 0.9, where 1 is the maximum). The following applies: HepG2 Attagene TRANS reporter, mRNA readout. In a few lines: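 Read-out: reporter mRNA induction by RT-PCR plus capillary electrophoresis with fluorescence detection, after 24 h dosing of transfected HepG2 cells. Exogenous NR-Gal4 chimera activity drives GAL4-UAS reporter; activity fitted upward versus DMSO.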
Sequence of Nuclear receptor subfamily 4 group A member 2 (Homo sapiens) (P43354 whole entry, looked up, the tested form may be a part): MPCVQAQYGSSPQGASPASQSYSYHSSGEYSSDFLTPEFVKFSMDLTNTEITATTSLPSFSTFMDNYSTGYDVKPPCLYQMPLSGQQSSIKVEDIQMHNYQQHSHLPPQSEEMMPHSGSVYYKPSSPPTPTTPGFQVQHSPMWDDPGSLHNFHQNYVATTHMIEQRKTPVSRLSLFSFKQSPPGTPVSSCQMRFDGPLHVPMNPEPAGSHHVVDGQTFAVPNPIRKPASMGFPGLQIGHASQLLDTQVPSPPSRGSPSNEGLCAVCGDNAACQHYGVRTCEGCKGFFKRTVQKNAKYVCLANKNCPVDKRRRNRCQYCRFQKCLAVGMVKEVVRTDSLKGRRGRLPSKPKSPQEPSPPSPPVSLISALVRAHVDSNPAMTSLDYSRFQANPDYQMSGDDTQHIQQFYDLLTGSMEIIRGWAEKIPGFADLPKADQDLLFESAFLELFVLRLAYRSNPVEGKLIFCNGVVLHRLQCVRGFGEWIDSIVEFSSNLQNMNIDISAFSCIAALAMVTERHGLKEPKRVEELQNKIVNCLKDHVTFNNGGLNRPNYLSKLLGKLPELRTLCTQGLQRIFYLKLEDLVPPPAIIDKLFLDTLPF

Assay [19] is described as follows: ATG_M_32_TRANS: Attagene TRANS-FACTORIAL HepG2 Assay for M32 Transcription Factor (Internal Marker) (AID 2282984; active = hit-call score of the fitted dose curve at least 0.9, where 1 is the maximum;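 also: transcript level of a background control reporter unit measured by RT-PCR and capillary electrophoresis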). The following applies: HepG2 Attagene TRANS M32 internal marker reporter. The method, boiled down: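 Read-out: fluorescent reporter cDNA fragments resolved by capillary electrophoresis after RT-PCR of total RNA. Transfected HepG2 cells were exposed to chemical for 24 h. Activity scored in the positive direction relative to DMSO.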

The structures appear in SMILES notation. Results filed as inconclusive are left out. The source made the active and inactive calls. The calls were made as follows, unless noted: active = hit-call score of the fitted dose curve at least 0.9, where 1 is the maximum; inactive = score below 0.9.

Sequence of Transcriptional activator Myb (Homo sapiens) (P10242 whole entry, looked up): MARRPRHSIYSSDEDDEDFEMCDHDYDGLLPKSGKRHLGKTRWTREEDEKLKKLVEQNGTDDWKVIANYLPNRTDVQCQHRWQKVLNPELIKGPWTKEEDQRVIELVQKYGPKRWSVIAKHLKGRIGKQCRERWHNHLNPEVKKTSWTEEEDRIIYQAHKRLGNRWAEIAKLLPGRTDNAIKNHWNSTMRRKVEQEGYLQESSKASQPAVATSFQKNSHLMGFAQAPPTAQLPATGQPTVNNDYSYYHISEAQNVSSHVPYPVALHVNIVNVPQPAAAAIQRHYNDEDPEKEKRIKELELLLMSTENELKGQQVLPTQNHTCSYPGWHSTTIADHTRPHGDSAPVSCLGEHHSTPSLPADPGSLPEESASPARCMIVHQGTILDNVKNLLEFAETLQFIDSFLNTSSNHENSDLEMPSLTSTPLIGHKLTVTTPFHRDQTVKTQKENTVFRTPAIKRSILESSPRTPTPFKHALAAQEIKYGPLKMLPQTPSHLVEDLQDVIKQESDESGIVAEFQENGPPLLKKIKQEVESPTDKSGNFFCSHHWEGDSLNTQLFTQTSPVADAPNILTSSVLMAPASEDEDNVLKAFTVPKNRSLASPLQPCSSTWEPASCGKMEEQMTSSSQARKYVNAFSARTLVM
Sequence of Bile acid receptor (Homo sapiens) (Q96RI1 whole entry, looked up, the tested form may be a part): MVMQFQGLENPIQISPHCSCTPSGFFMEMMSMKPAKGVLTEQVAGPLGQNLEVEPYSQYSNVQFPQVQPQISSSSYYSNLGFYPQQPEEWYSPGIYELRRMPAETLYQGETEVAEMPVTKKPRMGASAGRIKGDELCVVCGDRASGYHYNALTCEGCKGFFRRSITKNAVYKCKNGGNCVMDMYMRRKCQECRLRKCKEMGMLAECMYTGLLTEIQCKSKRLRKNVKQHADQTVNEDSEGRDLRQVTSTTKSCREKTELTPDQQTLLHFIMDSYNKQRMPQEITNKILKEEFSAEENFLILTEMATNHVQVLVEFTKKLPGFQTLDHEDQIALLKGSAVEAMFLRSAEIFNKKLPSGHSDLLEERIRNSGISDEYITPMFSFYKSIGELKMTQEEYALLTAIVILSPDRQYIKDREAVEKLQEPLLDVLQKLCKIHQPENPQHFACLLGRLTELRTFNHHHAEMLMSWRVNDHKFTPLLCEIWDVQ
Sequence of Nuclear respiratory factor 1 (Homo sapiens) (Q16656 whole entry, looked up): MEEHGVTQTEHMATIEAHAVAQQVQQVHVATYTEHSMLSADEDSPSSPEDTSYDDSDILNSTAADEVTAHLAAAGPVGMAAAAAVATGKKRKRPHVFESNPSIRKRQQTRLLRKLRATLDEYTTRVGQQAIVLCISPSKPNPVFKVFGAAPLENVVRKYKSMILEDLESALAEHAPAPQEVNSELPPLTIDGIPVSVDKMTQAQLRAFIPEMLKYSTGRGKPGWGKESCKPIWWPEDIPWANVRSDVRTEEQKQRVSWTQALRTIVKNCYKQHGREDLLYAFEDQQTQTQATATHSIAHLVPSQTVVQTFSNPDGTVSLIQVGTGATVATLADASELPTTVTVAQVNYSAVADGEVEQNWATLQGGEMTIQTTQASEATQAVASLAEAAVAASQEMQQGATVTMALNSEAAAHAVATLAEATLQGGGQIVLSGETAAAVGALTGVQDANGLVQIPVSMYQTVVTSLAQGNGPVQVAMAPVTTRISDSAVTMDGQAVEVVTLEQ
Sequence of Myc proto-oncogene protein (Homo sapiens) (P01106 whole entry, looked up): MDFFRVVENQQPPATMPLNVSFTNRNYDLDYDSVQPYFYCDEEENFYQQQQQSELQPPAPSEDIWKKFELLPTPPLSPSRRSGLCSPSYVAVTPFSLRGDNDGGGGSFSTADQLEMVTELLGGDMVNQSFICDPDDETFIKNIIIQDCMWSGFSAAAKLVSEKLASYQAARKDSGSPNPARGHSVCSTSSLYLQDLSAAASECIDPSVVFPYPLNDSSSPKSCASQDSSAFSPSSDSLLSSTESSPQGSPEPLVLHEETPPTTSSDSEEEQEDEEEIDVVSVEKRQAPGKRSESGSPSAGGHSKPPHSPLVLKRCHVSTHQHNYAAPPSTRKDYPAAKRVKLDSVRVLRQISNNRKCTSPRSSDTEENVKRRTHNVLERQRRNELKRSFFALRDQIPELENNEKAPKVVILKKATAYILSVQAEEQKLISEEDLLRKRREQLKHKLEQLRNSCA

As for `CCCCCCCCC=O`, the outcome in assay [1], in assay [2], in assay [3], in [4], in assay [5] and in assay [6] was inactive. Further, the outcome in [7], in [8], in [9], in assay [10], in [11] and in [12] was inactive. Also, the outcome in assay [13] was inactive.
Consider `CCCCCCCCCOC(C)=O`, for which the compound was called inactive in assay [14], in assay [5], in [15], in [6], in assay [7] and in [16]. Moreover, the compound was called inactive in [17], in assay [8] and in [9].
In the case of `CC(C)(Oc1ccc(CCNC(=O)c2ccc(Cl)cc2)cc1)C(=O)O`, the result in assay [14], in [2], in [3], in assay [4], in assay [5] and in assay [15] was inactive. For the same compound, the result in assay [6], in assay [7], in [16] and in assay [17] was inactive.
Regarding `c1ccc2sc(SN(C3CCCCC3)C3CCCCC3)nc2c1`, the compound was classed as inactive in [14], in assay [3], in assay [18], in [5], in [15] and in [16]. The call in assay [17], in assay [8], in assay [10], in assay [12] and in assay [13] was inactive. Besides, the figures for the AC50 in assay [7] and in [11] were 8.17 µM (active) and 7.59 µM (active), respectively.
`CCCCO`: the result in assay [14], in assay [3], in assay [19], in [5], in assay [15] and in assay [6] was inactive. Moreover, the call in assay [7], in [17], in assay [8] and in assay [9] was inactive.
For the compound `O=C(O)COCCN1CCN(C(c2ccccc2)c2ccc(Cl)cc2)CC1` (stereo not given), the compound was called inactive in [14], in assay [4], in assay [5] and in [7].
On to `Cc1ncc([N+](=O)[O-])n1C`, for which the result in assay [14], in assay [2], in [18], in assay [5], in [15] and in assay [6] was inactive. The outcome in assay [7], in assay [17], in [8] and in assay [9] was inactive.
Regarding `C=CC(=O)NCOCC(C)C`, the compound was called inactive in assay [14], in [3], in [4], in assay [19], in assay [18] and in [5]. In addition, the outcome in assay [15], in assay [6], in [7], in assay [16], in [8] and in assay [9] was inactive.
Consider `CCCC/C=C\CCCCCCCCCC=O`, for which the result in assay [14], in assay [19], in [5], in assay [6], in assay [7] and in assay [16] was inactive. The compound was called inactive in assay [17], in assay [8] and in [9].
`COC(=O)C1=C(C)NC(C)=C(C(=O)OCCN(C)Cc2ccccc2)C1c1cccc([N+](=O)[O-])c1` (stereo not given): the half-maximal activity concentration (AC50) in assay [14] was 637 nM (active); in [15] it was 6.96 µM (active). Besides, the call in assay [19], in [5], in assay [6], in [7], in assay [16] and in assay [8] was inactive.
As for `CCCCCCCCCCCCCC(=O)O`, the outcome in assay [14], in assay [3], in assay [4], in [19], in assay [18] and in assay [5] was inactive. Moreover, the result in assay [15], in assay [6], in [7] and in assay [8] was inactive. Further, the half-maximal activity concentration (AC50) in assay [17] is 65.5 µM (active).
`CC(C)OP(=O)(CP(=O)(OC(C)C)OC(C)C)OC(C)C`: the call in assay [1], in [2], in [4], in [19], in [18] and in [5] was inactive. The outcome in assay [7], in assay [16], in assay [17], in assay [8] and in [9] was inactive.

As a reminder, the AC50 is the concentration at which the activity in the assay is half-maximal.
